Assay outcomes as filed in PubChem.
rCAG RNA binder – binders of r(CAG) RNA repeats, primary screen, biochemical, fluorescence; r(CAG) RNA repeat, TO-PRO-1 dye displacement fluorescence; 370,000 tested, 1.3% active; inhibition, % at 3 µM; AID 651821, 2012;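 active means inhibition above the plate cutoff, the mean of all test compounds on that plate plus 3 SD, cut at about 35% in these data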;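 further: 0% = DMSO alone and 100% = 100 µM mitoxantrone as full dye displacement; higher means more dye released from RNA so lower well fluorescence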
PG9 Ab binder – binders of HIV-1 gp120 antibody PG9, primary screen, biochemical, TR-FRET; HIV-1 gp120 / PG9 antibody interaction; TR-FRET gp120-PG9 antibody binding; inhibition, % at 6.7 µM; 360,000 tested, 0.43% active; AID 624416, 2012; in the data active means inhibition above about 8.5%
sPLA2-III inh – human group III sPLA2 inhibitors, primary screen, biochemical, QFRET, BODIPY PC-A2 liposome substrate. Group 3 secretory phospholipase A2 (Homo sapiens), Q9NZ20. QFRET BODIPY PC-A2 liposome hydrolysis, fluorescence. inhibition, % at 12.2 µM. 370,000 tested, 0.56% active;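 active means inhibition above mean plus 3 SD of compounds lying within the high and low control bounds, cut at about 19% in these data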;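 further: 0% = median of test compound wells and 100% = no enzyme DMSO wells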
Target sequence (Q9NZ20 whole entry, looked up): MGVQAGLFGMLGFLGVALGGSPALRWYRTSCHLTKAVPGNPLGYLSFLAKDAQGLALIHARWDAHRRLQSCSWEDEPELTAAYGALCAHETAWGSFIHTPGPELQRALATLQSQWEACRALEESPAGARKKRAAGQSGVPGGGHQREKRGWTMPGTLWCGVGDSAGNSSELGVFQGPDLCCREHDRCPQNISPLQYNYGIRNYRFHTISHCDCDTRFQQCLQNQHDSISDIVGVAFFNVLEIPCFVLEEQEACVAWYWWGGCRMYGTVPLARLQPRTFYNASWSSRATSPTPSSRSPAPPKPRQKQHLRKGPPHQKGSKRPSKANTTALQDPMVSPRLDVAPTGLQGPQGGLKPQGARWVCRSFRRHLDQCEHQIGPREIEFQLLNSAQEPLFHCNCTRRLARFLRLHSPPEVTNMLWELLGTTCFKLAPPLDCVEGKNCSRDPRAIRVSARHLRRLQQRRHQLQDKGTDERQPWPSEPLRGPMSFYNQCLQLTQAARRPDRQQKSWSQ
MsrA inhibitor – bovine MsrA enzyme inhibitors, primary screen, biochemical, absorbance, HTS; purified bovine MsrA, absorbance read-out; inhibition, % at 15.5 µM; 360,000 tested, 0.75% active; in the data active means inhibition above about 4.5%;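 further: 0% = vehicle wells with enzyme and 100% = reference inhibitor wells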
bovine MsrA act – bovine MsrA enzyme activators, primary screen, biochemical, absorbance, HTS; Methionine sulfoxide reductase A (Bos taurus); purified bovine MsrA, absorbance read-out; activation, % at 10.6 µM; 360,000 tested, 0.3% active; AID 602163, 2012; in the data active means activation above about 7.5%;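 further: 0% = vehicle and 100% = reference activator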
PG9 binder conf – binders of anti-gp120 antibody PG9, confirmation, biochemical, TR-FRET. shares compounds with PG9 Ab binder. TR-FRET PG9 antibody binding. inhibition, % at 6.7 µM. 1,500 tested, 90% active; in the data active means inhibition above about 9%
PGV04 Ab binding – binders of control antibody PGV04, counter-screen for PG9 antibody binder project, biochemical, TR-FRET, distinct HIV envelope site; shares compounds with PG9 Ab binder; TR-FRET PGV04 antibody-gp120 binding; inhibition, % at 6.7 µM; 1,500 tested, 95% active; AID 651604, 2012; in the data active means inhibition above about 9.5%
PG9 bind DR – small-molecule binders of antibody PG9, dose response, biochemical, TR-FRET, HIV-1 gp120 antibody; IC50, µM; shares compounds with PG9 Ab binder; 95 tested, under 10 active; AID 651848, 2012; TR-FRET PG9 antibody-gp120 binding inhibition; in the data active means IC50 below about 10 µM
PGV04 binding DR – binders of control antibody PGV04, dose response, counter-screen for PG9 antibody binder project, biochemical, TR-FRET, distinct HIV envelope site; IC50, µM; shares compounds with PG9 Ab binder; AID 651937, 2012; 95 tested, 20% active; TR-FRET binding to control antibody PGV04
PG126 DR counter – binders of control antibody PG126, dose response, counter-screen for PG9 antibody binder project, biochemical, TR-FRET, distinct HIV envelope site. 95 tested, 20% active. AID 651939, 2012. IC50, µM. shares compounds with PG9 Ab binder. TR-FRET binding to antibody PG126, counterscreen
Active calls of the source: *; i = inactive; . = not tested or not shown; ! = not confirmed by another sample. Only some compounds are listed: those with a hit (about 3.2% of all), similar ones and a draw of the others. Unless noted, no stated cut-off is given here; in the data, active means IC50 below about 9 µM; inactive means the rest.

SMILES	rCAG RNA binder	PG9 Ab binder	sPLA2-III inh	MsrA inhibitor	bovine MsrA act	PG9 binder conf	PGV04 Ab binding	others
CCn1c(=S)[nH]c2nc3c(cc2c1=O)CCCC3	2	22*	0	0	-1	10*	9.9*	PG9 bind DR=>67;PGV04 binding DR=i;PG126 DR counter=i
CNC(=O)c1cnn(-c2nc(-c3ccc(OC)cc3)cs2)c1C(F)(F)F	-1	-1	-6	-1	-3	.	.
COc1ccc(NC(=O)Nc2cccc(OC)c2)cc1	0	1	-6	1	-8	.	.
CS(=O)(=O)N1c2ccccc2C[C@H]1Cc1cc2ccccc2o1	.	.	3	.	.	.	.
CCCCC(CC)CO (centres undefined)	0	0	1	-1	4	.	.
CC(N)c1csc(Nc2ccc(C(=O)NCCCO)cn2)n1 (centres undefined)	4	0	8	-1	-3	.	.
O=C(Nc1nc2c(Cl)cccc2s1)c1ccc(Br)o1	6	35*	-11	2	-5	39*	43*
CC1CCN(c2nc3nonc3nc2N2CCC(C)CC2)CC1	1	-1	5	-1	-1	.	.
CC(OC(=O)c1cc(Br)ccc1O)C(=O)NCc1ccc2c(c1)OCO2 (centres undefined)	1	20*	14	1	-2	33*	69*
COc1cccc(C(=O)Nc2nnc(-c3ccc(OC)cc3OC)s2)c1	1	31*	1	-1	0	31*	41*
N/C(=N\OC(=O)COc1ccc2ccccc2c1Br)c1cccnc1	20	10*	1	2	.	14*	19*
Cc1ccccc1OCC(=O)NS(=O)(=O)c1ccc(Cl)cc1	3	-1	0	1	-6	.	.
COc1ccc2c(COC(=O)c3n[nH]c4ccccc34)cc(=O)oc2c1	12	62*	1	0	-1	53*	57*
COCc1cc(C)nc(Nc2ccc(C)c(C)c2)c1C#N	2	31*	4	2	-2	29*	46*
COc1ccc(NC(=O)CSc2nnc(-c3n[nH]c4c3CCC4)n2N)cc1OC	0	.	2	.	.	.	.
Cc1cc(Br)cn2c(Cc3cccc(F)c3)c(-c3ccc(C#N)cc3)nc12	11	9.2*	5	-1	-1	15*	21*
Cc1ccccc1NC(=O)CSc1nnc(-c2ccccc2)n1-c1ccccc1	0	37*	0	0	1	4	6
CCCCOc1ccc(C(=O)Nc2ccc3c(c2)C(=O)NC3=O)cc1	4	21*	7	-1	-7	6	11*
COC(=O)[C@]12C[C@H](CC(=O)N3CCSCC3)C(=O)N(Cc3ccc4c(c3)OCO4)C1=C[C@H](C(C)C)O[C@@H]2C1CC1	4	.	-3	.	.	.	.
O=C(CNC(=O)c1sc2ccccc2c1Cl)NCc1ccc(F)cc1	3	12*	7	0	-5	8	21*
S=c1nc(Cc2ccccc2)[nH]c2ccccc12	1	25*	5	1	-4	16*	13*	PG9 bind DR=>67;PGV04 binding DR=i;PG126 DR counter=i
Cc1noc(C)c1NC(=O)N(C)C[C@H]1Oc2ccc(NC(=O)NC(C)C)cc2C(=O)N([C@H](C)CO)C[C@H]1C	0	2	3	1	-13	.	.
C/C(N)=C(/C#N)C(=O)CSc1nc2ccccc2c(=O)n1-c1ccc(C)c(Cl)c1	2	45*	3	1	1	39*	56*
Cc1ccc(/C=C/C(=O)c2cc(Br)ccc2OC(=O)c2ccco2)cc1	4	0	-14	1	-11	.	.
Cc1cc(C)c2nc(-c3ccccn3)cc(C(=O)Nc3cc(C)on3)c2c1	11	17*	-8	0	-3	19*	27*
SMILES	rCAG RNA binder	PG9 Ab binder	sPLA2-III inh	MsrA inhibitor	bovine MsrA act	PG9 binder conf	PGV04 Ab binding	others
CCOC(=O)c1ccc(N2C(=O)c3n[nH]c(C)c3C2c2ccco2)cc1 (centres undefined)	2	2	-10	0	2	.	.
O=C(c1cc2cc(Br)ccc2[nH]1)N1CCc2ccccc21	6	15*	3	-1	-2	22*	46*
COC(=O)c1sccc1NC(=O)c1ccc(C)o1	-2	1	-10	1	-1	.	.
CCOC(=O)c1sc2nc(C)nc(NCCc3ccc(S(N)(=O)=O)cc3)c2c1C	1	18*	-1	0	3	27*	47*
COc1cc(/C=C(\C#N)C(=O)Nc2cccc(C(=O)O)c2)ccc1OCc1ccc(C)cc1	4	0	0	-1	0	.	.
CCOC(=O)C1CCCN(C(=O)c2ccc3oc(Cc4ccccc4)nc3c2)C1 (centres undefined)	-5	12*	-20	1	-1	5	7
CSc1cccc(NC(=O)CCCn2c(=O)c3cccn3c3cccnc32)c1	4	12*	1	1	-2	14*	20*
Cc1ccc(-n2c(SCC(=O)NN=Cc3ccc(-c4ccccc4)cc3)nnc2-c2ccccc2)cc1	12	.	6	.	.	.	.
Cc1ccc(-c2nc3ccccc3n2C)o1	0	-2	5	-1	-1	.	.
CN1CCc2cccc3c2[C@H]1Cc1ccc(O)c(O)c1-3	13	11*!	12	0	-5	12*	15*
CCOC(=O)c1ccc(N=CC2=C(O)CC(C)(C)CC2=O)cc1	-2	2	3	2	-5	.	.
CCOC(=O)Cn1cc(CN2CCS(=O)(=O)N(Cc3ccccc3)C(C(=O)OC)C2)nn1 (centres undefined)	1	.	6	.	.	.	.
